The source of these data is PubChem BioAssay (EPA / NIEHS).

Active and inactive are the calls of the source. How the source made its calls: active means hit-call score of the fitted dose curve at least 0.9, where 1 is the maximum; inactive means score below 0.9.

This test is described as follows: ATG_VDRE_CIS: Attagene CIS-FACTORIAL HepG2 Assay for human Vitamin D Receptor Element (VDRE) (AID 2282968). The following applies: HepG2 VDRE cis-reporter transcription, actives raise or lower the signal. How it is done: ATG_CIS is a cell-based, multiplexed-readout assay that uses HepG2, a human liver cell line, with measurements taken at 24 hours after chemical dosing in a 24-well plate.ATG_VDRE_CIS is one of 52 assay component(s) measured or calculated from the ATG_CIS assay. It is designed to make measurements of mRNA induction, a form of inducible reporter, as detected with fluorescence intensity signals by Reverse transcription polymerase chain reaction (RT-PCR) and Capillary electrophoresis technology.Data from the assay component ATG_VDRE_CIS was analyzed into 1 assay endpoint. This assay endpoint, ATG_VDRE_CIS, was analyzed with bidirectional fitting relative to DMSO as the negative control and baseline of activity. Using a type of inducible reporter, measures of mRNA for gain or loss-of-signal activity can be used to understand the reporter gene at the transcription factor-level as they relate to the gene VDR. Furthermore, this assay endpoint can be referred to as a primary readout, because this assay has produced multiple assay endpoints where this one serves a reporter gene function. To generalize the intended target to other relatable targets, this assay endpoint is annotated to the nuclear receptor intended target family, where the subfamily is non-steroidal.
Human liver HepG2 cells are transiently transfected with multiple reporter transcription units (MRTUs) in 6-well plates using FuGene 6 reagent (Roche; 3 ml FuGene/1 mg DNA). The MRTU constructs are regulated by a cis-regulating element (promoter). […] A major difference between the CIS and TRANS system is that in CIS activities of endogenous TFs are measured, whereas the TRANS assay evaluates changes in activities of exogenous, chimeric NR-Gal4 proteins. […] At the end of 24 hour incubation, total RNA was isolated using TriZol reagent (Invitrogen). The isolated RNA is then reverse-transcribed using oligo(dT) primer and Mo-MLV reverse transcriptase (Invitrogen) with DNAse I (Ambion) treatment for 30 min. The one-tenth of the produced cDNA was amplified by PCR using Taq DNA polymerase (Invitrogen) and two reporter sequence-specific primers. The PCR products were fluorescently labeled by primer extension with 6-arboxyfluorescein (6-FAM) 5'-labeled reporter sequence-specific primer (2 min at 95 C, 20 s at 68 C and 10 min at 72 C) and these products were digested with 5U of HpaI (New England Biolabs) for 2h at 37 C. The fragments were purified using Qiaquick PCR columns (Qiagen), analyzed on an ABI 3130xL genetic analyzer (Applied Biosystems) with peak positions identified by using a set of X-rhodamine (ROX)-labeled MapMarker1000 molecular weight standards (BioVentures). The raw capillary electrophoresis data was processed using Attagraph software (Attagene).
With `CCCCSP(=O)(SCCCC)SCCCC`, the AC50 was 12 µM (active).

With `CNC(=O)Oc1cccc2c1OC(C)(C)O2`, the AC50 is 50 µM (active).

For `CCOP(=O)(NC(C)C)Oc1ccc(SC)c(C)c1` (stereo not given), the AC50 is 8.8 µM (active).

As to `Cc1cc(C2CC2)nc(Nc2ccccc2)n1`, the AC50 is 28.6 µM (active).

Take `CN1COCN(Cc2cnc(Cl)s2)C1=N[N+](=O)[O-]`: the molecule was called inactive.

Turning to `CC(C1CC1)C(O)(Cn1cncn1)c1ccc(Cl)cc1` (stereo not given), the molecule was classed as inactive.

`CCOP(=S)(Oc1cnc(C(C)(C)C)nc1)OC(C)C` (stereo not given): the AC50 is 1.89 µM (active).

Turning to `CN(C)C(=O)Nc1cccc(C(F)(F)F)c1`, the outcome was inactive.

`CN(C)NC(=O)CCC(=O)O`: the call was inactive.

Consider `CC(C)N(C(=O)SCC(Cl)=C(Cl)Cl)C(C)C`, for which the AC50 was 29.1 µM (active).

With `CCCOCC(=Nc1ccc(Cl)cc1C(F)(F)F)n1ccnc1`, the result was inactive.

As for `C#CCC1=C(C)C(OC(=O)C2C(C=C(C)C)C2(C)C)CC1=O` (stereo not given), the AC50 was 7.01 µM (active).

In the case of `CSC1=N[C@@](C)(c2ccccc2)C(=O)N1Nc1ccccc1`, the AC50 is 24.3 µM (active).

Consider `COP(=O)(NC(C)=O)SC` (stereo not given), for which the molecule was classed as inactive.

Regarding `CCCSP(=O)(OCC)SCCC`, the AC50 was 50 µM (active).

Consider `CCC(=NOC/C=C/Cl)C1=C(O)CC(C2CCOCC2)CC1=O` (stereo not given), for which the molecule was called inactive.

Regarding `CCC(CC)Nc1c([N+](=O)[O-])cc(C)c(C)c1[N+](=O)[O-]`, the concentration at half-maximal activity (AC50) is 15.3 µM (active).

For `CC(=NC#N)N(C)Cc1ccc(Cl)nc1`, the molecule was called inactive.

`Cc1nn(-c2cc(NS(C)(=O)=O)c(Cl)cc2Cl)c(=O)n1C(F)F`: the half-maximal activity concentration (AC50) is 30.8 µM (active).

`CCOP(=O)(SC(C)CC)N1CCSC1=O` (stereo not given): the molecule was called inactive.

Take `CNc1cnn(-c2cccc(C(F)(F)F)c2)c(=O)c1Cl`: the AC50 is 13.6 µM (active).

Consider `CC1(C(=O)Nc2ccc(O)c(Cl)c2Cl)CCCCC1`, for which the AC50 was 10.8 µM (active).

As to `CNC(=O)ON=C(C)SC`, the molecule was classed as inactive.

For the molecule `CCc1cnc(C2=NC(C)(C(C)C)C(=O)N2)c(C(=O)O)c1` (stereo not given), the molecule was called inactive.

As to `C[Si](Cn1cncn1)(c1ccc(F)cc1)c1ccc(F)cc1`, the AC50 is 27.6 µM (active).

Turning to `CC[C@H](C)[C@H]1O[C@]2(C=C[C@@H]1C)C[C@@H]1C[C@@H](C/C=C(\C)[C@@H](O[C@H]3C[C@H](OC)[C@@H](O[C@H]4C[C@H](OC)[C@@H](NC)[C@H](C)O4)[C@H](C)O3)[C@@H](C)/C=C/C=C3\CO[C@@H]4[C@H](O)C(C)=C[C@@H](C(=O)O1)[C@]34O)O2`, the molecule was classed as inactive.

Take `Nc1c(Cl)cc([N+](=O)[O-])cc1Cl`: the molecule was classed as inactive.

With `CCCOc1nn(C(=O)NS(=O)(=O)c2ccccc2C(=O)OC)c(=O)n1C`, the molecule was classed as inactive.

On to `CCCSP(=O)(OCC)Oc1ccc(Br)cc1Cl` (stereo not given), for which the AC50 is 6.6 µM (active).

Regarding `COP(=O)(OC)C(O)C(Cl)(Cl)Cl` (stereo not given), the AC50 was 50 µM (active).

On to `CCOP(=S)(OCC)OC(Cl)C(Cl)(Cl)Cl` (stereo not given), for which the AC50 was 50 µM (active).

As for `CCc1cccc(C)c1N(C(=O)CCl)C(C)COC` (stereo not given), the AC50 was 9.18 µM (active).

With `COP(=O)(OC)SCn1c(=O)oc2cc(Cl)cnc21`, the result was inactive.

Turning to `C[N+]1(C)CCCCC1`, the result was inactive.

In the case of `CNC(=O)ON=C(SC)C(=O)N(C)C`, the outcome was inactive.

Turning to `CCC(=O)Nc1ccc(Cl)c(Cl)c1`, the molecule was called inactive.

Regarding `COc1cccc(C(=O)NN(C(=O)c2cc(C)cc(C)c2)C(C)(C)C)c1C`, the AC50 is 1.94 µM (active).

On to `C#CC(C)(C)NC(=O)c1cc(Cl)cc(Cl)c1`, for which the AC50 is 29.3 µM (active).

With `CC(C)=CC1C(C(=O)OCN2C(=O)C3=C(CCCC3)C2=O)C1(C)C` (stereo not given), the AC50 was 31.7 µM (active).

Take `CSc1nnc(C(C)(C)C)c(=O)n1N`: the outcome was inactive.

A word on the AC50: it is the concentration at which the activity in the assay is half-maximal.
